Data reported in PubChem BioAssay (NCATS).
Inconclusive results are not listed. The source made the active and inactive calls. Calls come from the whole dose curve; as a rule, active = well fitted cell-killing curve with a large enough effect; inconclusive = small, poorly fitted or top-dose-only effect, or effect the other way; inactive = no such curve, though single readings can be large or run the other way.

Legend:
[1] = Quantitative High-Throughput drug screen in 47 multiple myeloma cell lines against the NCATS MIPE library collection: MM1S_ATCC cell viability assay (AID 1918980); note: nearly all actives have a fitted effect of over 45% in size
Procedure, shortened: (§1)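 ATP-based CellTiter-Glo luminescence after 48 h drug exposure (37 °C, 5% CO2) of 500 myeloma cells per well. DMSO-only wells set 100% viability, media-only wells 0%; MIPE 4.0 library added by pin tool.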

[2] = Quantitative High-Throughput drug screen in 47 multiple myeloma cell lines against the NCATS MIPE library collection: OCIMY7_PLB cell viability assay (AID 1918987); note: nearly all actives have a fitted effect of over 65% in size
Procedure, shortened: as §1

[3] = Quantitative High-Throughput drug screen in 47 multiple myeloma cell lines against the NCATS MIPE library collection: U266_ATCC cell viability assay (AID 1919864); note: nearly all actives have a fitted effect of over 35% in size
Procedure, shortened: as §1

[4] = Quantitative High-Throughput drug screen in 47 multiple myeloma cell lines against the NCATS MIPE library collection: XG6_PLB cell viability assay (AID 1919865); note: nearly all actives have a fitted effect of over 40% in size
Procedure, shortened: as §1

[5] = Quantitative High-Throughput drug screen in 47 multiple myeloma cell lines against the NCATS MIPE library collection: XG1_PLB cell viability assay (AID 1919866); note: nearly all actives have a fitted effect of over 35% in size
Procedure, shortened: as §1

[6] = Quantitative High-Throughput drug screen in 47 multiple myeloma cell lines against the NCATS MIPE library collection: VP6_DJ cell viability assay (AID 1919867); note: nearly all actives have a fitted effect of over 40% in size
Procedure, shortened: as §1

[7] = Quantitative High-Throughput drug screen in 47 multiple myeloma cell lines against the NCATS MIPE library collection: PCM6_Riken cell viability assay (AID 1919870); note: nearly all actives have a fitted effect of over 30% in size
Procedure, shortened: as §1

[8] = Quantitative High-Throughput drug screen in 47 multiple myeloma cell lines against the NCATS MIPE library collection: RPMI8226_ATCC cell viability assay (AID 1919871); note: nearly all actives have a fitted effect of over 30% in size
Procedure, shortened: as §1

[9] = Quantitative High-Throughput drug screen in 47 multiple myeloma cell lines against the NCATS MIPE library collection: MM1R_ATCC cell viability assay (AID 1918981); note: nearly all actives have a fitted effect of over 35% in size
Procedure, shortened: as §1

[10] = Quantitative High-Throughput drug screen in 47 multiple myeloma cell lines against the NCATS MIPE library collection: L363_DSMZ cell viability assay (AID 1918984); note: nearly all actives have a fitted effect of over 40% in size
Procedure, shortened: as §1

[11] = Quantitative High-Throughput drug screen in 47 multiple myeloma cell lines against the NCATS MIPE library collection: KMS34_JCRB cell viability assay (AID 1918985); note: nearly all actives have a fitted effect of over 40% in size
Procedure, shortened: as §1

[12] = Quantitative High-Throughput drug screen in 47 multiple myeloma cell lines against the NCATS MIPE library collection: OCIMY5_PLB cell viability assay (AID 1918988); note: nearly all actives have a fitted effect of over 65% in size
Procedure, shortened: as §1

[13] = Quantitative High-Throughput drug screen in 47 multiple myeloma cell lines against the NCATS MIPE library collection: UTMC2_PLB cell viability assay (AID 1919868); note: nearly all actives have a fitted effect of over 55% in size
Procedure, shortened: as §1

[14] = Quantitative High-Throughput drug screen in 47 multiple myeloma cell lines against the NCATS MIPE library collection: PE2_PLB cell viability assay (AID 1919869); note: nearly all actives have a fitted effect of over 35% in size
Procedure, shortened: as §1

[15] = Quantitative High-Throughput drug screen in 47 multiple myeloma cell lines against the NCATS MIPE library collection: LP1_DSMZ cell viability assay (AID 1918982); note: nearly all actives have a fitted effect of over 35% in size
Procedure, shortened: as §1

[16] = Quantitative High-Throughput drug screen in 47 multiple myeloma cell lines against the NCATS MIPE library collection: OPM1_PLB cell viability assay (AID 1918989); note: nearly all actives have a fitted effect of over 40% in size
Procedure, shortened: as §1

[17] = Quantitative High-Throughput drug screen in 47 multiple myeloma cell lines against the NCATS MIPE library collection: OPM2_DSMZ cell viability assay (AID 1919872); note: nearly all actives have a fitted effect of over 30% in size
Procedure, shortened: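 Myeloma cell lines, 500 cells per well, exposed to MIPE 4.0 library compounds for 48 h at 37C, 5% CO2. Viability from ATP by CellTiter-Glo luminescence; normalised to DMSO (100%) and media-only (0%) wells.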

[18] = Quantitative High-Throughput drug screen in 47 multiple myeloma cell lines against the NCATS MIPE library collection: KMS28PE_JCRB cell viability assay (AID 1918983); note: nearly all actives have a fitted effect of over 35% in size
Procedure, shortened: as §1

[19] = Quantitative High-Throughput drug screen in 47 multiple myeloma cell lines against the NCATS MIPE library collection: SKMM1_PLB cell viability assay (AID 1919863); details: SKMM1 myeloma viability, CellTiter-Glo ATP, 48 h; viability: active compounds read low; note: nearly all actives have a fitted effect of over 35% in size; for viability: series mostly up to about 46 µM
Procedure, shortened: as §1
Potency is the fitted concentration of half-maximal effect.

Cc1ccc(S(=O)(=O)NC(=O)NN2CC3CCCC3C2)cc1 (configuration not stated)
active: Potency [1] 20.9 µM | Potency [2] 20.9 µM | Potency [3] 20.9 µM | Potency [4] 20.9 µM | Potency [5] 23.5 µM | Potency [6] 23.5 µM | Potency [7] 20.9 µM | Potency [8] 23.5 µM

Nc1nc(N)c(N=O)c(OCC2CCCCC2)n1
active: Potency [1] 13.2 µM | Potency [9] 14.8 µM | Potency [10] 2.64 µM | Potency [11] 11.8 µM | Potency [2] 1.48 µM | Potency [12] 13.2 µM | Potency [3] 16.6 µM | Potency [5] 4.69 µM | Potency [6] 2.96 µM | Potency [13] 5.26 µM | Potency [14] 9.35 µM | Potency [7] 5.26 µM

CC1Cc2ccccc2N1NC(=O)c1ccc(Cl)c(S(N)(=O)=O)c1 (configuration not stated)
inactive: Potency [9] | Potency [15] | Potency [11] | Potency [16] | Potency [4] | Potency [5] | Potency [14] | Potency [7] | Potency [8] | Potency [17]
active: Potency [1] 16.6 µM | Potency [3] 6.62 µM

C=CCc1cc(OC)c(O)c(C(=O)NCCO)c1
inactive: Potency [1] | Potency [9] | Potency [15] | Potency [12] | Potency [3] | Potency [4] | Potency [5] | Potency [14] | Potency [17]

OC(CN1CCN(c2cccc(Cl)c2)CC1)C(c1ccccc1)c1ccccc1 (configuration not stated)
inactive: Potency [10] | Potency [14]
active: Potency [1] 5.26 µM | Potency [3] 10.5 µM

O=c1oc2cc(O)ccc2s1
inactive: Potency [9] | Potency [18] | Potency [10] | Potency [5] | Potency [6] | Potency [13] | Potency [14] | Potency [17]
active: Potency [1] 0.935 µM

CC(C)Oc1ccc2c(=O)c(-c3ccccc3)coc2c1
inactive: Potency [9] | Potency [16] | viability [19] 100% | Potency [3] | Potency [14] | Potency [7] | Potency [17]
active: Potency [1] 13.2 µM | Potency [18] 14.8 µM

Oc1ccc(-c2nc(-c3ccc(F)cc3)c(-c3ccncc3)[nH]2)cc1
inactive: Potency [8]
active: Potency [1] 16.6 µM | Potency [2] 9.35 µM | Potency [12] 16.6 µM | Potency [16] 20.9 µM | Potency [6] 16.6 µM | Potency [14] 26.4 µM | Potency [7] 20.9 µM

Oc1ccc2ccccc2c1SSc1c(O)ccc2ccccc12
active: Potency [1] 14.8 µM | Potency [9] 14.8 µM | Potency [15] 23.5 µM | Potency [10] 13.2 µM | Potency [11] 5.9 µM | Potency [2] 4.69 µM | Potency [12] 14.8 µM | Potency [16] 8.33 µM | Potency [19] 18.7 µM | Potency [3] 20.9 µM | Potency [4] 10.5 µM | Potency [5] 11.8 µM | Potency [6] 16.6 µM | Potency [14] 7.43 µM | Potency [7] 13.2 µM | Potency [8] 26.4 µM | Potency [17] 20.9 µM

O=C(NOCC1CC1)c1ccc(F)c(F)c1Nc1ccc(I)cc1Cl
active: Potency [1] 23.5 µM | Potency [10] 18.7 µM | Potency [11] 23.5 µM | Potency [19] 20.9 µM | Potency [3] 23.5 µM | Potency [5] 11.8 µM | Potency [6] 4.69 µM | Potency [13] 13.2 µM | Potency [14] 6.62 µM | Potency [7] 14.8 µM

CN(C)C(=O)[C@H](O)[C@H](Cc1ccccc1)NC(=O)c1cc2cc(Cl)ccc2[nH]1
active: Potency [1] 18.7 µM | Potency [9] 13.2 µM | Potency [10] 2.64 µM | Potency [2] 2.96 µM | Potency [12] 13.2 µM | Potency [6] 7.43 µM | Potency [13] 3.32 µM | Potency [14] 2.64 µM | Potency [7] 8.33 µM | Potency [17] 14.8 µM

Cc1ncc([N+](=O)[O-])n1CC(C)O (configuration not stated)
active: Potency [1] 14.8 µM | Potency [5] 10.5 µM | Potency [6] 18.7 µM | Potency [13] 18.7 µM
inactive: Potency [9] | Potency [15] | Potency [18] | viability [19] 126% | Potency [17]

O=c1ccc2ccc(O)c(O)c2o1
active: Potency [1] 4.18 µM | Potency [2] 8.33 µM | Potency [3] 9.35 µM | Potency [5] 4.18 µM | Potency [6] 11.8 µM | Potency [14] 13.2 µM | Potency [7] 13.2 µM
inactive: Potency [8] | Potency [17]

CN(C)c1ccc(O)c2c1C[C@H]1C[C@H]3[C@H](N(C)C)C(=O)C(C(N)=O)=C(O)[C@@]3(O)C(=O)C1=C2O
active: Potency [1] 3.72 µM | Potency [9] 16.6 µM | Potency [11] 16.6 µM | Potency [2] 10.5 µM | Potency [12] 9.35 µM | Potency [3] 5.9 µM | Potency [14] 20.9 µM | Potency [7] 18.7 µM | Potency [17] 20.9 µM

COc1cc(OC)c(C(=O)CCCN2CCCC2)c(OC)c1
active: Potency [1] 16.6 µM
inactive: Potency [9] | Potency [15] | Potency [11] | Potency [12] | Potency [16] | Potency [3] | Potency [5] | Potency [14] | Potency [17]

CCCc1cc(=O)[nH]c(=S)[nH]1
active: Potency [1] 2.64 µM
inactive: Potency [15] | Potency [2] | Potency [12] | Potency [16] | viability [19] 115% | Potency [5] | Potency [6] | Potency [14] | Potency [7] | Potency [8] | Potency [17]
